Calls of active or inactive are those of the source. Unless noted, no rule for the calls is given here.

The nature of assay [1]: anti-His antibody binders, primary screen, artefact control for SMM control protein annotation, biochemical, small-molecule microarray, 635 nm fluorescence (AID 1128).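 Also: score merges feature fluorescence with signal-to-noise for each printed compound spot.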 The conditions noted are these: anti-His Alexa647 antibody binding, higher = more signal.
Assay [2] concerns Human papillomavirus type 1a E7 protein (residues 1-88). Description: HPV1a E7 small-molecule binders, primary screen, biochemical, small-molecule microarray, residues 1-88, 635 nm (AID 1129). The conditions noted are these: small-molecule microarray binding, fluorescence 635 nm; higher = more signal.
Assay [3] addresses Focal adhesion kinase 1 (Homo sapiens) (UniProt Q05397). The assay is described as follows: small-molecule microarray binders of FAK, primary screen, biochemical, 635/667 nm fluorescence, BSA, DTT (AID 1130).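 Also: composite of spot emission at 667 nm and signal to noise over triplicate slides.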 The note with it: PTK2 binding, 635 nm fluorescence, higher = more signal.
Assay [4] deals with Fibrinogen (Alexa647-labelled). The assay is described as follows: fibrinogen binders on compound microarrays, profiling panel, artefact control for SMM control-protein annotation, biochemical, small-molecule microarray, 635/667 nm fluorescence (AID 1131).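 Also: z-score merges 667 nm fluorescence with per-spot signal-to-noise over triplicate slides.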 The note with it: fibrinogen-A647 binding fluorescence, higher = more signal.
Assay [5] addresses Follistatin (Homo sapiens) (UniProt P19883). The assay is described as follows: follistatin binders on small-molecule microarrays, primary screen, biochemical, small-molecule microarray, 635/667 nm fluorescence (AID 1132). The note with it: FST binding, 635 nm fluorescence, higher = more signal.
For assay [6], the target named is Fibroblast growth factor 2 (Homo sapiens) (UniProt P09038). Description: FGF2 binders on small-molecule microarrays, primary screen, biochemical, small-molecule microarray, 635/667 nm fluorescence (AID 1133). The note with it: small-molecule microarray binding, FGF2, fluorescence 635/667; higher = more signal.
The nature of assay [7]: mitochondrial membrane potential change in A549 cells, profiling panel, cell-based, JC-1 fluorescence, basal, 24 h, 100 nL (AID 1138).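 Also: A549 lung adenocarcinoma cells under basal conditions with no added stimulus; test concentration not given here.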 The note with it: higher = more signal.
Another assay deals with Lefty1. The assay is described as follows: Lefty1 binders on small-molecule microarrays, primary screen, biochemical, small-molecule microarray, 635/667 nm fluorescence (AID 1139). The conditions noted are these: small-molecule microarray binding, fluorescence 635/667; higher = more signal.
For assay [8], the system named is wheat germ agglutinin (Triticum aestivum), Alexa647-labelled. The assay is described as follows: wheat germ agglutinin binders on compound microarrays, profiling panel, artefact control for SMM control-protein annotation, biochemical, small-molecule microarray, 635/667 nm fluorescence (AID 1140).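 Also: score merges 667 nm feature emission with signal to noise over triplicate slides.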 The conditions noted are these: WGA-A647 binding, 635 nm fluorescence, higher = more signal.

For assay [9], the target named is Luciferin 4-monooxygenase (Photinus pyralis) (UniProt P08659). The assay is described as follows: firefly luciferase enzyme inhibitors, primary screen, biochemical, luminescence, purified enzyme, 2006 set (AID 1141).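 Also: cell-free assay with purified firefly luciferase at 100 ng per well in PBS; test concentration not given here.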 The conditions noted are these: SteadyGlo luminescence, 30 min, higher = more signal, called active from +8 up or from −8 down.
Assay [10] has as its system Wnt5a (protein binding on small-molecule microarray). The assay is described as follows: Wnt5a binders on small-molecule microarray, primary screen, biophysical, 635/667 nm fluorescence (AID 1142).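 Also: fluorescence read at 667 nm with signal to noise per printed feature.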 The note with it: 635 nm fluorescence, higher = more signal.
A short description of assay [11]: cell viability in Huh7 cells, primary screen, cytotoxicity control for HCV replication inhibitor project, CellTiter-Glo luminescence, basal, 48 h (AID 1143).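 Also: Huh7 hepatoma cells carrying a hepatitis C replication reporter with no stimulus; test concentration not given here.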 The conditions noted are these: Huh7 HCV replicon, higher = more signal, called active from +8 up or from −8 down.
The nature of assay [12]: P. aeruginosa biofilm formation inhibitors, primary screen, PAO1 strain, BacTiter-Glo luminescence, LB-PBS (AID 1144). The conditions noted are these: 12 h, higher = more signal.
The nature of assay [13]: CREB reporter modulators without forskolin, primary screen, cell-based, PC12, CRE-LacZ reporter, unstimulated (AID 1145). The note with it: no forskolin, luminescence, 4.5 h, higher = more signal, called active from +8 up or from −8 down.
Assay [14] is described as follows: CREB reporter modulators under forskolin, primary screen, cell-based, PC12, CRE-LacZ reporter, forskolin-stimulated (AID 1146).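 Also: PC12 cells with 6xCRE LacZ reporter stimulated by forskolin 10 µM; beta-galactosidase reporter signal reflecting CREB driven transcription.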 The note with it: luminescence, 4.5 h, higher = more signal, called active from +8 up or from −8 down.
Assay [15] concerns the target Streptavidin (Streptomyces avidinii) (UniProt P22629). The assay is described as follows: streptavidin binders on small-molecule microarray, primary screen, artefact control for SMM compound annotation, biophysical, 635/667 nm fluorescence (AID 1147).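 Also: signal reflects streptavidin binding to arrayed compounds as a control protein.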 The conditions noted are these: streptavidin binding, higher = more signal.
Assay [16] can be described thus: small-molecule binders of probe aInhba, primary screen, biochemical, small-molecule microarray, 635/667 nm fluorescence (AID 1148).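 Also: score merges 667nm spot fluorescence with signal-to-noise for antibody binding to printed compounds.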 The note with it: higher = more signal.
In assay [17] the target is Torsin-1A (Homo sapiens) (UniProt O14656). Description: torsin A binders from cell lysate, primary screen, small-molecule microarray, wild-type, 635/667 nm (AID 1149). The conditions noted are these: COS7 hTOR1A-WT lysate, 635 nm fluorescence, higher = more signal.
The target is the same in assay [18]. The assay is described as follows: small-molecule binders of mutant TOR1A in lysate, primary screen, cell lysate, small-molecule microarray, COS7 lysate, 635/667 nm fluorescence (AID 1150).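 Also: score pools 667 nm emission and signal to noise measuring lysate protein binding.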 The conditions noted are these: COS7 hTOR1A mutant lysate, 635 nm fluorescence, higher = more signal.
For assay [19], the system named is Sonic hedgehog protein (Shh). The assay is described as follows: small-molecule binders of Shh protein, primary screen, biochemical, small-molecule microarray, 635/667 nm fluorescence (AID 1151).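 Also: Shh protein binding to compounds spotted on small-molecule microarray slides; score combines spot fluorescence intensity with signal-to-noise across triplicate slides.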 The note with it: small-molecule microarray binding, 635 nm fluorescence; higher = more signal.

Follistatin (Homo sapiens), sequence (P19883 whole entry, looked up): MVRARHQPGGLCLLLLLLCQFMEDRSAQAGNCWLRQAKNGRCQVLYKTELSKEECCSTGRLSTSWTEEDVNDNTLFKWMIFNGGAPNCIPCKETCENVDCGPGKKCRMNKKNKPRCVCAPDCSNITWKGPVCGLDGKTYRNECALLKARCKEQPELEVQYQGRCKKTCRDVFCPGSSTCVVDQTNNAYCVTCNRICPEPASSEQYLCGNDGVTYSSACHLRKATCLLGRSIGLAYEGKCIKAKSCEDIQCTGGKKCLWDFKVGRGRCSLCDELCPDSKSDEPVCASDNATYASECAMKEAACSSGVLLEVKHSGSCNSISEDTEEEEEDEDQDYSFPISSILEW
Torsin-1A (Homo sapiens), sequence (O14656 whole entry, looked up): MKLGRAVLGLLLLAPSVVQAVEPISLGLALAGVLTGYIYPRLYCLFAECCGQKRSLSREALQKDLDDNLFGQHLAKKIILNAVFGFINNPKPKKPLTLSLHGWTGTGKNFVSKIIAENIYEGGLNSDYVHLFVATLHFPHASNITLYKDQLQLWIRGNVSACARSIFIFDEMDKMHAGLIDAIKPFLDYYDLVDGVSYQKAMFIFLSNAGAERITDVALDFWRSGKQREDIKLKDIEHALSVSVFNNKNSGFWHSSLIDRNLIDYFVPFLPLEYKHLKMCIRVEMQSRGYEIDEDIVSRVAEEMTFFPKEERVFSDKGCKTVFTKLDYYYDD
Streptavidin (Streptomyces avidinii), sequence (P22629 whole entry, looked up): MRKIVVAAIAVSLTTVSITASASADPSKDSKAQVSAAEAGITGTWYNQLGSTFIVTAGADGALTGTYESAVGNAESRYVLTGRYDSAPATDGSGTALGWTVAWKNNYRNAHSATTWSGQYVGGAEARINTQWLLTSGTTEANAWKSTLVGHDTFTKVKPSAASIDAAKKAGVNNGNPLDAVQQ
Luciferin 4-monooxygenase (Photinus pyralis), sequence (P08659 whole entry, looked up): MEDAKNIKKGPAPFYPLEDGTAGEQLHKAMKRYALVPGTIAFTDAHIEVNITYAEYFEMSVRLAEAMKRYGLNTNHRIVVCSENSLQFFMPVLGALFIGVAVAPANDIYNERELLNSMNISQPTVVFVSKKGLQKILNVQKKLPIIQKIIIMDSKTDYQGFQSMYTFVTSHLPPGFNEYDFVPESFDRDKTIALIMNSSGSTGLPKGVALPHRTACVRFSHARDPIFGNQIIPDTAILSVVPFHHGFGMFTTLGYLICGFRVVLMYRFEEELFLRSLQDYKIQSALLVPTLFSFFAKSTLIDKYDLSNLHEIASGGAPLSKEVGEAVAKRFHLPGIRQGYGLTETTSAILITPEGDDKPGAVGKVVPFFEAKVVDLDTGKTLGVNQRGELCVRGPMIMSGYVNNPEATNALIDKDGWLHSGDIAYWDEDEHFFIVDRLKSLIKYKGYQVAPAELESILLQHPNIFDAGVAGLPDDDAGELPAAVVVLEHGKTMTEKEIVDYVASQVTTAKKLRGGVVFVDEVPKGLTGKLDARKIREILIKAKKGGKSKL
Focal adhesion kinase 1 (Homo sapiens), sequence (Q05397 whole entry, looked up): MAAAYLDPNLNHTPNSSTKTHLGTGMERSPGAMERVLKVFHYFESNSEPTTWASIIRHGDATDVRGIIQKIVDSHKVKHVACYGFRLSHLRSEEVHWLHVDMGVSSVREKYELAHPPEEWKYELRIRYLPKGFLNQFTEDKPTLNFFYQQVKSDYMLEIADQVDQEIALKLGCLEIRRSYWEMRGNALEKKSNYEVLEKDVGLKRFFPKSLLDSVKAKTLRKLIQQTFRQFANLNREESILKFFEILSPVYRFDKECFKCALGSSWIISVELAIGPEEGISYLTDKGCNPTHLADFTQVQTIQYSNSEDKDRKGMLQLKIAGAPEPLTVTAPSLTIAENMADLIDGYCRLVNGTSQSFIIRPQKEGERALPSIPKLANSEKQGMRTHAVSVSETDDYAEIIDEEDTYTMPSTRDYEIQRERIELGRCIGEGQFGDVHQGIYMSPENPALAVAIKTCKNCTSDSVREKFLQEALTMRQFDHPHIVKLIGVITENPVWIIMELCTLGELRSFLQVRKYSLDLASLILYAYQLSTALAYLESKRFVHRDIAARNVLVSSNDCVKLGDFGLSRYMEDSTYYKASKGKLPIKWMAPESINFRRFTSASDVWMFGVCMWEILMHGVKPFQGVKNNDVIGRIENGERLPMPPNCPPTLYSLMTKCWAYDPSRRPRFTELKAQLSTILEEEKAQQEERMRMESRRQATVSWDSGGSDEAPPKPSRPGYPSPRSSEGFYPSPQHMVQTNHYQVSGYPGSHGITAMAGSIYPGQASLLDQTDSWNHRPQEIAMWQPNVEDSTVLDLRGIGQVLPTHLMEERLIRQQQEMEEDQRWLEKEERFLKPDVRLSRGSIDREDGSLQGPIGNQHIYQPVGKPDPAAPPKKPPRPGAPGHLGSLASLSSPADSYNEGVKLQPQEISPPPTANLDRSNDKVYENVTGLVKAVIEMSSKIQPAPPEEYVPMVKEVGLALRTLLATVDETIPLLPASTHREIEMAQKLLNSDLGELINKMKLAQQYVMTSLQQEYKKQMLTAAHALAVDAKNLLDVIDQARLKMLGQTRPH
Fibroblast growth factor 2 (Homo sapiens), sequence (P09038 whole entry, looked up): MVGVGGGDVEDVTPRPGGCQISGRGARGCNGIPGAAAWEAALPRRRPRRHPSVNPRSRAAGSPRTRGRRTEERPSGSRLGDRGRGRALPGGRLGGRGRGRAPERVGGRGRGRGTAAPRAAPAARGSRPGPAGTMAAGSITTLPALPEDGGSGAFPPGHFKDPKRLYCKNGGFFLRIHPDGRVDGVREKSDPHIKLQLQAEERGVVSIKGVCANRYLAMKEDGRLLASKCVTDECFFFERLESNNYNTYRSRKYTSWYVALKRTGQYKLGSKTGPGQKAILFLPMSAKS

As for `C=CCOC(=O)[C@@H]1[C@H]2C(=O)O[C@H](c3ccccc3)[C@H](c3ccccc3)N2[C@H](c2ccc(OCCOC(=O)[C@H]3C[C@H]4C(=O)N[C@@H](CCCC[N+](C)(C)C)C(=O)N4[C@H]3c3cccc(OCCO)c3)cc2)[C@@]12C(=O)Nc1ccc(I)cc12`, the composite z-score was 1.3 in [1]; 1.18 in assay [2]; 0.163 in [3]; 0.496 in [4]; 1.4 in assay [5]; 1.55 in assay [6]. The composite z-score with Lefty1 was 1.15; in [8], 0.115; in [10], 0.662; in assay [15], 0.128; in assay [16], 0.115; in the assay with Torsin-1A (Homo sapiens) [17], 0.559. The composite z-score worked out at 0.327 with Torsin-1A (Homo sapiens) [18] and 1.89 in [19]. The z-score is -0.93 in [7]; -0.138 (inactive) in assay [9]; -0.693 (inactive) in assay [11]; -0.0854 (inactive) in [12]; 0.289 (inactive) in assay [13]; -0.464 (inactive) in assay [14].
As to `CN(C)CCCCNC(=O)[C@@H]1C[C@@H]2C(=O)N[C@@H](CCCCN)C(=O)N2[C@@H]1c1cccc(OCCO)c1`, the composite z-score is 0.117 in [1]; -0.229 in assay [2]; -0.815 in assay [3]; -0.581 in assay [4]; -0.029 in [5]; 0.554 in [6]. For the same compound, the composite z-score with Lefty1 is -0.382; in [8] it was -0.13; in [10] it was -0.157; in assay [15], -0.521; in assay [16], 0.245; in the assay with Torsin-1A (Homo sapiens) [17], -1.37. In addition, the composite z-score in the assay with Torsin-1A (Homo sapiens) [18] was -2.02; in assay [19] it was 0.985. Also, the z-score in [7] was -0.872; in [9], 0.654 (inactive); in assay [11], 0.0925 (inactive); in assay [12], -0.703 (inactive); in assay [13] it was -0.805 (inactive); in [14] it was -0.325 (inactive).
As for `COC(=O)[C@@]1(Cc2ccc(OC)cc2)[C@H]2c3cc(C(=O)N4CCCC4)n(CCc4ccccn4)c3C[C@H]2CN1C(=O)c1ccccc1`, the composite z-score was 0.0421 in [1]; 0.201 in assay [2]; 0.579 in [3]; 0.821 in assay [4]; -0.29 in assay [5]; -0.676 in assay [6]. Also, the composite z-score in the assay with Lefty1 is -0.91; in [8] it was 0.0844; in assay [10] it was -0.249; in [15] it was 0.698; in assay [16], -0.0332; with Torsin-1A (Homo sapiens) [17] it was -0.166. Further, the composite z-score with Torsin-1A (Homo sapiens) [18] stood at 1.1; in assay [19] it was 0.429. Also, the z-score in assay [7] is -1.29; in assay [9], 2.15 (inactive); in assay [11], -0.784 (inactive); in assay [12], -0.304 (inactive); in [13], 0.201 (inactive); in assay [14], 0.404 (inactive).
As to `O=C(NCc1ccccc1)[C@@H]1c2ccccc2C(=O)N(C2CCCCC2)[C@H]1c1ccc(CO)cc1`, the composite z-score was 0.61 in assay [1]; 1.01 in [2]; 0.405 in assay [3]; -0.0594 in assay [4]; 1.29 in assay [5]; 0.487 in [6]. Moreover, the composite z-score in the assay with Lefty1 was 0.917; in [8], 0.803; in assay [10], 0.191; in [15], -0.395; in assay [16] it was -0.352; with Torsin-1A (Homo sapiens) [17], 0.113. The composite z-score worked out at 1.11 with Torsin-1A (Homo sapiens) [18] and 1.4 in assay [19]. Besides, the z-score in assay [7] was 2.15; in assay [9] it was -0.441 (inactive); in assay [11] it was -1.08 (inactive); in assay [12], 0.583 (inactive); in assay [13], 0.234 (inactive); in assay [14], 0.174 (inactive).
As for `O=C1O[C@@H](c2ccccc2)[C@@H](c2ccccc2)N2[C@@H](c3ccccc3OCCO)[C@]3(C(=O)Nc4ccc(C#CC5(O)CCCCCC5)cc43)[C@@H](C(=O)NC[C@H](O)c3ccccc3)[C@H]12`, the composite z-score was 1.82 in assay [1]; 1.2 in assay [2]; 1.03 in [3]; -0.51 in assay [4]; 1.17 in assay [5]; 0.106 in [6]. Besides, the composite z-score is 1.54 in the assay with Lefty1; 1.21 in [8]; 0.602 in assay [10]; 0.329 in assay [15]; 1.09 in assay [16]; -0.179 with Torsin-1A (Homo sapiens) [17]. Also, the composite z-score with Torsin-1A (Homo sapiens) [18] is 0.251; in assay [19] it was 2.17. Further, the z-score was -1.15 in [7]; -0.215 (inactive) in [9]; -6.25 (inactive) in assay [11]; 0.813 (inactive) in assay [12]; 0.0776 (inactive) in assay [13]; 1.12 (inactive) in [14].

Values taken from PubChem BioAssay.
